Data as given in PubChem BioAssay (Tox21).
Inconclusive results are not listed. Some structures have more than one record in an assay (separate samples or runs), and their calls can disagree. Activity calls are given as the source filed them. Calls follow the shape of the dose curve; as a rule, active = well fitted curve in the direction sought with a large enough effect in the repeat runs; inconclusive = weak or mixed curves; inactive = no such curve, though single readings can be large; an effect the other way counts as inactive or inconclusive.

How the values were obtained:
[1] = qHTS RealTime-Glo MT Cell Viability Assay in HepG2 cells - 40 hour (AID 1224870); also: nearly all actives have a fitted effect of over 50% in size
In short: (§1)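 HepG2 cells mixed with RealTime-Glo MT reagents (NanoLuc plus cell-permeant prosubstrate) were seeded at 600 cells/well, incubated 5 h at 37 C/5% CO2, then pinned with compounds in DMSO; nonlytic luminescence tracked viability during 40 h treatment.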

[2] = A CellTox Green Cytotoxicity Assay to monitor cytotoxicity in HEK293 cells - 40 hour (AID 1224871); also: nearly all actives have a fitted effect of over 45% in size; also: potency is read from the fitted curve at half-maximal effect
In short: (§2)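 HEK293 cells premixed with CellTox Green dye were seeded at 600 cells/well and left 5 h at 37 C/5% CO2 before pin transfer of 23 nL compound in DMSO. Fluorescence from dye bound to dead-cell DNA was read during 40 h treatment.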

[3] = qHTS RealTime-Glo MT Cell Viability Assay in HEK293 cells - 16 hour (AID 1224872); also: nearly all actives have a fitted effect of over 50% in size; also: potency is read from the fitted curve at half-maximal effect
In short: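 Nonlytic real-time viability readout: viable cells convert prosubstrate to NanoLuc substrate, giving luminescence proportional to live cell number. HEK293, 600 cells/well, compound added after 5 h, continuous culture at 37 C.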

[4] = qHTS RealTime-Glo MT Cell Viability Assay in HepG2 cells - 8 hour (AID 1224873); also: nearly all actives have a fitted effect of over 55% in size
In short: as §1

[5] = qHTS RealTime-Glo MT Cell Viability Assay in HEK293 cells - 40 hour (AID 1224874); conditions: RealTime-Glo luminescence; max response: stronger effect = lower value; also: nearly all actives have a fitted effect of over 50% in size; also: potency is read from the fitted curve at half-maximal effect
In short: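 HEK293 cells mixed with RealTime-Glo reagents (NanoLuc plus cell-permeant prosubstrate) at 600 cells/well, preincubated 5 h at 37 C/5% CO2, then given 23 nL compound in DMSO. Nonlytic luminescence from viable cells was read at 0, 8, 16, 24, 32 and 40 h.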

[6] = A CellTox Green Cytotoxicity Assay to monitor cytotoxicity in HEK293 cells - 24 hour (AID 1224875); also: nearly all actives have a fitted effect of over 45% in size; also: potency is read from the fitted curve at half-maximal effect
In short: as §2

[7] = A CellTox Green Cytotoxicity Assay to monitor cytotoxicity in HepG2 cells - 16 hour (AID 1224876); also: nearly all actives have a fitted effect of over 45% in size; also: potency is read from the fitted curve at half-maximal effect
In short: (§3)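 HepG2 cells were seeded together with the CellTox Green dye at 600 cells/well, left 5 h at 37 C/5% CO2, then given compounds in DMSO. Fluorescence from dye bound to dead-cell DNA was read repeatedly over 40 h of treatment at 37 C.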

[8] = qHTS RealTime-Glo MT Cell Viability Assay in HepG2 cells - 32 hour (AID 1224877); also: nearly all actives have a fitted effect of over 55% in size
In short: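 Luminescence read-out: viable HepG2 cells reduce a prosubstrate to a NanoLuc substrate, giving a signal proportional to live cell number. Reads taken at 0, 8, 16, 24, 32 and 40 h of compound exposure at 37 C.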

[9] = A CellTox Green Cytotoxicity Assay to monitor cytotoxicity in HepG2 cells - 24 hour (AID 1224878); also: nearly all actives have a fitted effect of over 45% in size; also: potency is read from the fitted curve at half-maximal effect
In short: as §3

[10] = A CellTox Green Cytotoxicity Assay to monitor cytotoxicity in HepG2 cells - 40 hour (AID 1224879); also: nearly all actives have a fitted effect of over 40% in size; also: potency is read from the fitted curve at half-maximal effect
In short: as §3
% is scaled to controls: 0 for no effect and ±100 for the full control effect.

ClCc1ccccc1
inactive: Potency [1] | Potency [2] | Potency [3] | Potency [4] | max response [5] 2.64% | Potency [6] | Potency [7] | Potency [8] | Potency [9] | Potency [10]

CC(=O)[C@H]1CC[C@H]2[C@@H]3CC[C@H]4C[C@](C)(O)CC[C@]4(C)[C@H]3CC[C@]12C
inactive: Potency [1] | Potency [2] | Potency [3] | Potency [4] | max response [5] -9.18% | Potency [6] | Potency [7] | Potency [8] | Potency [9] | Potency [10]

NS(=O)(=O)C(F)(F)C(F)(F)C(F)(F)C(F)(F)C(F)(F)C(F)(F)C(F)(F)C(F)(F)F
inactive: Potency [1] | Potency [2] | Potency [3] | Potency [4] | max response [5] -4.36% | Potency [6] | Potency [7] | Potency [8]

CCOC(=O)C(Cl)C(C)=O (configuration not stated)
inactive: Potency [1] | Potency [2] | Potency [3] | Potency [4] | max response [5] -9.27% | Potency [6] | Potency [7] | Potency [8] | Potency [9]
active: Potency [10] 24.8 µM

CCOP(=S)(OCC)Oc1nc(Cl)c(Cl)cc1Cl
21.9 µM (active) and inactive: Potency [3]
inactive: Potency [1] | Potency [4] | max response [5] -11.7% | Potency [7] | Potency [8] | Potency [9] | Potency [10]
34.8 µM (active) and inactive: Potency [2]
active: Potency [5] 24.6 µM

Nc1nc(N)nc(N)n1
inactive: Potency [1] | Potency [2] | Potency [3] | Potency [4] | max response [5] 14.5% | Potency [6] | Potency [7] | Potency [8] | Potency [9] | Potency [10]

COc1nn(C(=O)NS(=O)(=O)c2ccccc2OC(F)(F)F)c(=O)n1C
active: Potency [2] 20 µM | Potency [6] 22.4 µM | Potency [7] 35.5 µM | Potency [9] 39.9 µM | Potency [10] 39.9 µM
inactive: Potency [1] | Potency [3] | Potency [4] | max response [5] 12.6% | Potency [8]

Cc1ccc(N)cc1C
inactive: Potency [1] | Potency [2] | Potency [3] | Potency [4] | max response [5] 13.4% | Potency [6] | Potency [7] | Potency [8] | Potency [9] | Potency [10]

COP(=S)(OC)Oc1cc(Cl)c(I)cc1Cl
inactive: Potency [1] | Potency [2] | Potency [3] | Potency [4] | max response [5] -19.9% | Potency [6] | Potency [7] | Potency [8] | Potency [9] | Potency [10]

c1cc2ccc3cccc4ccc(c1)c2c34
inactive: Potency [1] | Potency [2] | Potency [3] | Potency [4] | max response [5] -0.186% | Potency [6] | Potency [7] | Potency [8] | Potency [9]

Cc1ccccc1CCl
inactive: Potency [1] | Potency [2] | Potency [3] | Potency [4] | max response [5] -6.69% | Potency [6] | Potency [7] | Potency [8] | Potency [9] | Potency [10]

CC1Sc2c(C(=O)O)c(=O)c3cc(F)c(N4CCNCC4)cc3n21 (configuration not stated)
inactive: Potency [1] | Potency [2] | Potency [3] | Potency [4] | max response [5] 1.01% | Potency [6] | Potency [7] | Potency [8] | Potency [9] | Potency [10]

CCCCCC[N+](=O)[O-]
inactive: Potency [1] | Potency [2] | Potency [3] | Potency [4] | max response [5] 4.3% | Potency [6] | Potency [7] | Potency [8] | Potency [9] | Potency [10]

CC(C)(Cl)[N+](=O)[O-]
inactive: Potency [1] | Potency [2] | Potency [3] | Potency [4] | max response [5] 2.49% | Potency [6] | Potency [7] | Potency [8] | Potency [9] | Potency [10]

CC(Cl)C(C)Cl (configuration not stated)
inactive: Potency [1] | Potency [2] | Potency [3] | Potency [4] | max response [5] 1.04% | Potency [6] | Potency [7] | Potency [8] | Potency [9] | Potency [10]

c1ccc(C2CC2)c(OCC2=NCCN2)c1
inactive: Potency [1] | Potency [2] | Potency [3] | Potency [4] | max response [5] 3.13% | Potency [6] | Potency [7] | Potency [8] | Potency [9] | Potency [10]

CCCCc1c(C)nc(NCC)nc1OS(=O)(=O)N(C)C
inactive: Potency [1] | Potency [2] | Potency [4] | Potency [6] | Potency [7] | Potency [8] | Potency [9] | Potency [10]
active: Potency [3] 12.3 µM | Potency [5] 13.8 µM

CC(C)(CCl)C(=O)Cl
inactive: Potency [1] | Potency [2] | Potency [3] | Potency [4] | max response [5] 0.815% | Potency [6] | Potency [7] | Potency [8] | Potency [9] | Potency [10]

Clc1cc(Cl)c(Cl)c(Cl)c1
inactive: Potency [1] | Potency [2] | Potency [3] | Potency [4] | max response [5] -4.38% | Potency [6] | Potency [7] | Potency [8] | Potency [9] | Potency [10]

CN(N=O)c1ccc([N+](=O)[O-])cc1
active: Potency [9] 43.6 µM | Potency [10] 43.6 µM
inactive: Potency [1] | Potency [2] | Potency [3] | Potency [4] | max response [5] -1.54% | Potency [6] | Potency [7] | Potency [8]

CCOP(=S)(OCC)SCSCC
inactive: Potency [1] | Potency [2] | Potency [3] | Potency [4] | max response [5] 1.39% | Potency [6] | Potency [7] | Potency [8] | Potency [9] | Potency [10]

O=C(CBr)Nc1ccc(Cl)cc1C(=O)c1ccccc1F
inactive: Potency [1] | Potency [2] | Potency [3] | Potency [4] | max response [5] -13.4% | Potency [6] | Potency [7] | Potency [8] | Potency [9] | Potency [10]
